# In all, about 2,900 compounds were measured (“IRF Lucia reporter activity, fold change vs agonist alone”: median about 0.9, highest 2% from about 2.8 on). The full list was thinned out, with the highest values kept by preference.
# Columns and labels:
# RAW-Dual [1] = test: IRF Lucia reporter activity, fold change vs agonist alone; higher = enhanced IRF activity; conditions: agonist: MPLA (TLR4) […]
# How it was run: (§1)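 Cytotoxic wells were those whose IncuCyte confluency was below 70% of agonist controls in both mask sets. The cells were RAW-Dual macrophages at 50,000 cells/well in DMEM on 384-well plates, dosed with 50 nL of library stock by pin tool, stimulated with a PRR agonist 1 h later, and kept at 37 °C, 5% CO2 for 20 hours. IRF and NF-κB reporter activity, as fold change over agonist-alone wells, came from supernatant read by QuantiLuc luminescence and QuantiBlue absorbance, respectively.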
# RAW-Dual [2] = test: IRF Lucia reporter activity, fold change vs agonist alone; cytotoxicity flag (confluency mask): not cytotoxic; higher = enhanced IRF activity
# How it was run: as §1
# RAW-Dual [3] = test: IRF Lucia reporter activity, fold change vs agonist alone; cytotoxicity flag (confluency mask): cytotoxic (confluency <70% of control); higher = enhanced IRF activity
# How it was run: as §1
# [4] = agonist: 3'3'-cGAMP (STING) 10 ug/mL
# [5] = library stock concentration (final ~1000-fold dilution): 10 mM, cytotoxicity flag (confluency mask): not cytotoxic
compound,measurement,setting,value
CCC(C)CC(C)CCCCCCCCC(=O)NC1CC(O)C(NCCN)NC(=O)C2C(O)CCN2C(=O)C(C(O)CCN)NC(=O)C(C(O)C(O)c2ccc(O)cc2)NC(=O)C2CC(O)CN2C(=O)C(C(C)O)NC1=O (stereo not given),IRF Lucia reporter activity,"RAW-Dual [1]; library stock concentration (final ~1000-fold dilution): 10 mM water, cytotoxicity flag (confluency mask): not cytotoxic",1.21
CCC(C)CC(C)CCCCCCCCC(=O)NC1CC(O)C(NCCN)NC(=O)C2C(O)CCN2C(=O)C(C(O)CCN)NC(=O)C(C(O)C(O)c2ccc(O)cc2)NC(=O)C2CC(O)CN2C(=O)C(C(C)O)NC1=O (stereo not given) (library stock concentration (final ~1000-fold dilution): 10 mM water),IRF Lucia reporter activity,RAW-Dual [2]; [4],0.923
same,IRF Lucia reporter activity,RAW-Dual [2]; agonist: LPS (TLR4) 0.1 ug/mL,0.909
Cn1cnc2c(F)c(Nc3ccc(Br)cc3Cl)c(C(=O)NOCCO)cc21 (library stock concentration (final ~1000-fold dilution): 10 mM),IRF Lucia reporter activity,RAW-Dual [2]; [4],0.69
same,IRF Lucia reporter activity,RAW-Dual [2]; agonist: LPS (TLR4) 0.1 ug/mL,3.1
Cn1cnc2c(F)c(Nc3ccc(Br)cc3F)c(C(=O)NOCCO)cc21,IRF Lucia reporter activity,RAW-Dual [1]; [5],2.67
Cn1cnc2c(F)c(Nc3ccc(Br)cc3F)c(C(=O)NOCCO)cc21 (library stock concentration (final ~1000-fold dilution): 10 mM),IRF Lucia reporter activity,RAW-Dual [2]; [4],0.728
same,IRF Lucia reporter activity,RAW-Dual [2]; agonist: LPS (TLR4) 0.1 ug/mL,2.67
Cn1cnc2c(F)c(Nc3ccc(Br)cc3Cl)c(C(=O)NOCCO)cc21,IRF Lucia reporter activity,RAW-Dual [1]; [5],2.77
COCCOc1nc(N)c2[nH]c(=O)n(Cc3ccc(C(=O)O)cc3)c2n1 (library stock concentration (final ~1000-fold dilution): 10 mM),IRF Lucia reporter activity,RAW-Dual [2]; [4],1.54
same,IRF Lucia reporter activity,RAW-Dual [2]; agonist: LPS (TLR4) 0.1 ug/mL,1.06
COC(C(=O)N1Cc2[nH]nc(NC(=O)c3ccc(N4CCN(C)CC4)cc3)c2C1)c1ccccc1 (stereo not given),IRF Lucia reporter activity,RAW-Dual [1]; [5],0.147
COC(C(=O)N1Cc2[nH]nc(NC(=O)c3ccc(N4CCN(C)CC4)cc3)c2C1)c1ccccc1 (stereo not given) (library stock concentration (final ~1000-fold dilution): 10 mM),IRF Lucia reporter activity,RAW-Dual [2]; [4],0.149
same,IRF Lucia reporter activity,RAW-Dual [2]; agonist: LPS (TLR4) 0.1 ug/mL,0.162
Cn1cncc1C(N)(c1ccc(Cl)cc1)c1ccc2c(c1)c(-c1cccc(Cl)c1)cc(=O)n2C (stereo not given),IRF Lucia reporter activity,"RAW-Dual [1]; library stock concentration (final ~1000-fold dilution): 10 mM, cytotoxicity flag (confluency mask): cytotoxic (confluency <70% of control)",0.481
Cn1cncc1C(N)(c1ccc(Cl)cc1)c1ccc2c(c1)c(-c1cccc(Cl)c1)cc(=O)n2C (stereo not given) (library stock concentration (final ~1000-fold dilution): 10 mM),IRF Lucia reporter activity,RAW-Dual [3]; [4],0.374
same,IRF Lucia reporter activity,RAW-Dual [3]; agonist: LPS (TLR4) 0.1 ug/mL,0.641
COC(=O)NC(C(=O)N1CCCC1C(=O)Nc1ccc(C2CCC(c3ccc(NC(=O)C4CCCN4C(=O)C(NC(=O)OC)C(C)C)cc3)N2c2ccc(C(C)(C)C)cc2)cc1)C(C)C (stereo not given) (library stock concentration (final ~1000-fold dilution): 10 mM),IRF Lucia reporter activity,RAW-Dual [2]; [4],0.995
same,IRF Lucia reporter activity,RAW-Dual [2]; agonist: LPS (TLR4) 0.1 ug/mL,1.21
COC(=O)NC(C(=O)N1CCCC1C(=O)Nc1ccc(C2CCC(c3ccc(NC(=O)C4CCCN4C(=O)C(NC(=O)OC)C(C)C)cc3)N2c2ccc(C(C)(C)C)cc2)cc1)C(C)C (stereo not given),IRF Lucia reporter activity,RAW-Dual [1]; [5],0.973
COC(=O)NC(C(=O)N1CCCC1c1ncc(-c2ccc3c(c2)OC(c2ccccc2)n2c-3cc3cc(-c4cnc(C5CCCN5C(=O)C(NC(=O)OC)C(C)C)[nH]4)ccc32)[nH]1)C(C)C (stereo not given),IRF Lucia reporter activity,RAW-Dual [1]; [5],1.01
COCC1CC(c2ncc(-c3ccc4c(c3)COc3cc5c(ccc6[nH]c(C7CCC(C)N7C(=O)C(NC(=O)OC)C(C)C)nc65)cc3-4)[nH]2)N(C(=O)C(NC(=O)OC)c2ccccc2)C1 (stereo not given) (library stock concentration (final ~1000-fold dilution): 10 mM),IRF Lucia reporter activity,RAW-Dual [2]; [4],0.767
same,IRF Lucia reporter activity,RAW-Dual [2]; agonist: LPS (TLR4) 0.1 ug/mL,0.91
COC(=O)NC(C(=O)N1CCCC1c1ncc(-c2ccc(-c3ccc(-c4cnc(C5CCCN5C(=O)C(NC(=O)OC)C(C)C)[nH]4)cc3)cc2)[nH]1)C(C)C (stereo not given),IRF Lucia reporter activity,RAW-Dual [1]; [5],3.26
COC(=O)NC(C(=O)N1CCCC1c1ncc(-c2ccc(-c3ccc(-c4cnc(C5CCCN5C(=O)C(NC(=O)OC)C(C)C)[nH]4)cc3)cc2)[nH]1)C(C)C (stereo not given) (library stock concentration (final ~1000-fold dilution): 10 mM),IRF Lucia reporter activity,RAW-Dual [2]; [4],1.04
same,IRF Lucia reporter activity,RAW-Dual [2]; agonist: LPS (TLR4) 0.1 ug/mL,4.15
COCC1CC(c2ncc(-c3ccc4c(c3)COc3cc5c(ccc6[nH]c(C7CCC(C)N7C(=O)C(NC(=O)OC)C(C)C)nc65)cc3-4)[nH]2)N(C(=O)C(NC(=O)OC)c2ccccc2)C1 (stereo not given),IRF Lucia reporter activity,RAW-Dual [1]; [5],0.857
COC(=O)NC(C(=O)N1CCCC1c1ncc(-c2ccc3c(c2)OC(c2ccccc2)n2c-3cc3cc(-c4cnc(C5CCCN5C(=O)C(NC(=O)OC)C(C)C)[nH]4)ccc32)[nH]1)C(C)C (stereo not given) (library stock concentration (final ~1000-fold dilution): 10 mM),IRF Lucia reporter activity,RAW-Dual [2]; [4],1.07
same,IRF Lucia reporter activity,RAW-Dual [2]; agonist: LPS (TLR4) 0.1 ug/mL,1.16
COC(=O)NC(C(=O)N1CC2(CC2)CC1c1ncc(-c2ccc3c(c2)C(F)(F)c2cc(-c4ccc5nc(C6C7CCC(C7)N6C(=O)C(NC(=O)OC)C(C)C)[nH]c5c4)ccc2-3)[nH]1)C(C)C (stereo not given),IRF Lucia reporter activity,RAW-Dual [1]; [5],0.979
COC(=O)NC(C(=O)N1CCCC1c1ncc(-c2ccc(-c3ccc(-c4cnc(C5CCCN5C(=O)C(NC(=O)OC)C(C)C)[nH]4)cc3)cc2)[nH]1)C(C)C.Cl.Cl (stereo not given) (library stock concentration (final ~1000-fold dilution): 10 mM),IRF Lucia reporter activity,RAW-Dual [2]; [4],0.948
same,IRF Lucia reporter activity,RAW-Dual [2]; agonist: LPS (TLR4) 0.1 ug/mL,7.56
COC(=O)NC(C(=O)N1CCCC1c1ncc(-c2ccc(-c3ccc(-c4cnc(C5CCCN5C(=O)C(NC(=O)OC)C(C)C)[nH]4)cc3)cc2)[nH]1)C(C)C.Cl.Cl (stereo not given),IRF Lucia reporter activity,RAW-Dual [1]; [5],5.97
COC(=O)NC(C(=O)N1CC2(CC2)CC1c1ncc(-c2ccc3c(c2)C(F)(F)c2cc(-c4ccc5nc(C6C7CCC(C7)N6C(=O)C(NC(=O)OC)C(C)C)[nH]c5c4)ccc2-3)[nH]1)C(C)C (stereo not given) (library stock concentration (final ~1000-fold dilution): 10 mM),IRF Lucia reporter activity,RAW-Dual [2]; [4],0.913
same,IRF Lucia reporter activity,RAW-Dual [2]; agonist: LPS (TLR4) 0.1 ug/mL,1.23
